This excerpt belongs to a sample that is enriched for hits.
AMA1 RON2 block = inhibitors of Plasmodium falciparum AMA1-RON2 interaction; AlphaScreen AMA1-biotinylated RON2 peptide binding; Potency, µM (highest dose often 58.2 µM), actives largely listed as inhibitors; 0.2% of 360,000 active; also: nearly all actives have a fitted effect of over 45% in size
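AMA1 (3D7) with his tag at 25 nM final met compounds first, then biotinylated RON2 peptide at 25 nM; detection used donor plus acceptor beads, 10 µg/mL apiece, read by AlphaScreen after 30 min at room temperature.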
SARS PLP yeast = SARS-CoV PLP inhibition in yeast; S. cerevisiae expressing SARS-CoV PLpro, growth rescue; Potency, µM (top dose mostly 32.9 µM), usual class: activators; 0.19% of 330,000 active; calls by dose curve; also: nearly all actives have a fitted effect of over 55% in size
AmpC inh detg = AmpC beta-lactamase inhibition with detergent present; Potency, µM (doses to about 114 µM), most hits filed as inhibitors; P00811; AmpC hydrolysis of nitrocefin, absorbance 480 nm, 0.01% Triton; 0.041% of 370,000 active; AID 485294; also: nearly all actives have a fitted effect of over 25% in size
Target sequence (P00811 whole entry, looked up): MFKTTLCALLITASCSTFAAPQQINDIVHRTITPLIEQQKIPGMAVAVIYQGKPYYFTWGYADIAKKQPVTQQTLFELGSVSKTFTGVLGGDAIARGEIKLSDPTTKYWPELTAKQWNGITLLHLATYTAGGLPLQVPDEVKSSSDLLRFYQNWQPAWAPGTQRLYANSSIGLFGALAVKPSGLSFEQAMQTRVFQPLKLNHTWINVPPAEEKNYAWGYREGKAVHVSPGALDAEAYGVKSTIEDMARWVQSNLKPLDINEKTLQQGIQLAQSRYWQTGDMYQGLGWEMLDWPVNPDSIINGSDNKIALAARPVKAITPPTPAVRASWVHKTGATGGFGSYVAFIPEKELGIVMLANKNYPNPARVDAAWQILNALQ
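20 mM phosphate pH 7.0 + 0.01% (detergent screen) or 0.0001% Triton X-100; 5.3 nM AmpC reagent; cpd preinc 15 min RT; nitrocefin (800 uM stock) to start; A480 q20 s × 4 min; Activity was normalised to no-enzyme and no-compound control wells.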
CHX counter = counter-screen hit for Shiga toxin inhibitors, cycloheximide; 12% of 300,000 active; max response, %; cell reporter, cycloheximide protein synthesis inhibition counterscreen; AID 2314; in the data active = max response mostly above about 13%, no sharp cut-off; inactive = mostly below about 14%; also: read at 38.3 µM for the half of the compounds with a filed dose
Shiga inhibitor = blocks Shiga toxin action in Vero cells; AID 2315; 9.2% of 290,000 active; inhibition, % at 38.7 µM; Vero cells, Shiga toxin protein synthesis inhibition reporter; in the data active = inhibition mostly above about 28%, no sharp cut-off; inactive = mostly below about 43%
AmpC no deterg = inhibitors of E. coli AmpC beta-lactamase without detergent. 0.52% of 330,000 active. AID 485341. Potency, µM (highest dose often 57.1 µM), usual class: inhibitors. AmpC nitrocefin hydrolysis, absorbance 480 nm, 0.0001% Triton. P00811; also: nearly all actives have a fitted effect of over 20% in size
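AmpC (5.3 nM in the dispensed reagent) in 20 mM phosphate pH 7.0 with 0.01% (detergent screen) or 0.0001% Triton X-100 was preincubated with compounds for 15 min at room temperature. Nitrocefin was then added from an 800 uM solution, and hydrolysis was followed at 480 nm.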
Each line names hits and unclear results; the compound was inactive in the other large screens; ! = not confirmed by another sample. Unless noted, calls follow the shape of the dose curve; as a rule, active = well fitted curve in the direction sought with a large enough effect; inconclusive = small, poorly fitted or top-dose-only effect, or another doubt; inactive = no such curve, though single readings can be large; an effect the other way counts as inactive or inconclusive.

COc1ccc(Br)c(C(=O)Nc2cc3c(cc2N2CCCC2)n(C)c(=O)c(=O)n3C)c1	none (no result: AMA1 RON2 block, SARS PLP yeast, CHX counter, Shiga inhibitor, AmpC no deterg)
COc1ccc(NC(=O)c2coc(C)c2)cc1	CHX counter 29, Shiga inhibitor 54
Cc1ccccc1-n1c(SCC(=O)N/N=C/c2ccccc2OCC(=O)O)nc2ccccc2c1=O	none
CCN(CC)C(=O)Nc1ccc(C(=O)OC)cc1	CHX counter 16
O=C(Nc1cc(S(=O)(=O)N2CCOCC2)ccc1N1CCCC1)c1ccc(F)cc1	none (no result: CHX counter, Shiga inhibitor)
Cn1c(Cc2cccs2)nnc1SCc1nc2ccccc2[nH]1	none
COC(=O)CSc1nc2nc(C)c(Br)cc2[nH]1	none
COc1ccc(Cc2nc3ccc(C(=O)NCc4ncc(C)[nH]4)cc3o2)cc1OC	none
O=C(CCN1CCc2ccccc2C1)c1ccc2c(c1)OCCO2	CHX counter 51, Shiga inhibitor 95
C=CCSc1nc(=O)n2ccc(C)cc2n1	CHX counter 28
CCOC(=O)c1c(C)[nH]c(C(=O)N/N=C/c2cccc(OC)c2)c1C	CHX counter 15, Shiga inhibitor active
COc1ccccc1C(=O)OCC(=O)Nc1ccc(Cl)cn1	CHX counter 27
O=C(Nc1nc2c(Cl)cccc2s1)C1CC1	none
O=C(Cn1c(-c2ccccc2)c[n+]2ccsc12)c1ccc([N+](=O)[O-])cc1	CHX counter 21, Shiga inhibitor 71
O=C(N/N=C1/CC2C=CCC12)c1ccc(Br)o1 (configuration not stated)	CHX counter 74, Shiga inhibitor 75
CC(=O)Nc1c(C(=O)N2CCOCC2)sc2nc3c(cc12)COC(C)(C)C3	AmpC inh detg inconclusive
CCn1c(O)c(C=NC2CCCC(C)C2C)sc1=S (configuration not stated)	AMA1 RON2 block inconclusive, CHX counter 51, Shiga inhibitor 110
FCCCOc1ccc(-c2nccc(-c3ccc(F)cc3)n2)cc1	none
Cc1cc(NC(=O)c2ccccc2)nc(C)n1	none
O=C(NCc1cc([N+](=O)[O-])ccc1O)c1cccnc1Sc1ccccc1	none
CC(C)(C)NC(=O)c1nc2ccccc2s1	CHX counter 21, Shiga inhibitor 47
O=C(Nc1ccccc1C(=O)N/N=C/c1ccco1)c1ccccc1	Shiga inhibitor active
O=S(=O)(Nc1ccc2c(c1)OCCO2)c1cccc(F)c1	AmpC inh detg inconclusive, CHX counter 25
O=C(O)c1cc(-c2ccc(/C=N/Nc3ccc([N+](=O)[O-])cn3)o2)ccc1Cl	none
O=C(COC(=O)c1ccccc1Br)NCCN1C(=O)CSC1=O	AmpC inh detg inconclusive, CHX counter 20, Shiga inhibitor 109
O=C(Nc1ccc(F)cc1F)NC1CCN(Cc2c(F)cccc2Cl)CC1	none
Nc1ccc(CNc2ncn[nH]2)cc1	none
Cc1nn(-c2ccccc2)c(C)c1C(=O)OCC(=O)N(C)C1CCS(=O)(=O)C1 (configuration not stated)	CHX counter 33, Shiga inhibitor 61
O=C(CNCc1ccccc1)Nc1ccc(Cl)cc1	CHX counter 28, Shiga inhibitor 79
Cc1ccc(C(=O)CSc2nc3ccccc3c(=O)[nH]2)cc1	AmpC inh detg inconclusive, CHX counter 15
COc1ccccc1C(CNC(=O)C1COc2ccccc2O1)N1CCCC1 (configuration not stated)	none (no result: CHX counter, Shiga inhibitor)
CCOC(=O)C1=C(CC)OC(N)=C(C#N)C1c1ccc(OC)c(C)c1OC (configuration not stated)	SARS PLP yeast inconclusive, AmpC inh detg inconclusive
Cc1cc2nc(-c3ccc(SCc4ccccn4)nc3)[nH]c2cc1C	CHX counter 34, Shiga inhibitor 98
COc1ccc(/C=C2\SC(N)=NC2=O)cc1	none
C/C(=N\NC(=S)NCc1ccccc1)c1ccccc1	AMA1 RON2 block inconclusive, CHX counter 28, Shiga inhibitor active
S=C(c1ccccc1)N1CCSCC1	none
CSc1ccc(CCNC(=O)Cn2ccc3cc(S(=O)(=O)N4CCCCCC4)ccc32)cc1	none (no result: AMA1 RON2 block, SARS PLP yeast, CHX counter, Shiga inhibitor, AmpC no deterg)
CN=C1S/C(=C\c2cc(C)n(-c3ccccc3F)c2C)C(=O)N1C	CHX counter 43.7, Shiga inhibitor 95.7
Cc1cccc(C(=O)Nc2ccccc2C(=O)OCC(=O)Nc2ccc(C#N)cc2)c1	CHX counter 46, Shiga inhibitor 55
OCCOCCOc1ccc(-c2nn[nH]n2)cc1	AmpC inh detg inconclusive
CCOC(=O)Cc1c(C)nc2cc(-c3ccc(Cl)cc3)[nH]n2c1=O	none
O=C(COc1ccccc1Cl)Nc1ccc(Cl)cn1	CHX counter 39, Shiga inhibitor 63
Cc1nnc(NC(=O)c2ccc(S(=O)(=O)C(F)F)cc2)s1	CHX counter 27
Cc1ccc(SCCSc2nc(C)cc(=O)[nH]2)cc1	CHX counter 40.2 (no result: Shiga inhibitor)
CC(=O)NC12CC3CC(C1)CC(C(=O)OCC(=O)c1ccc4c(c1)OCCO4)(C3)C2	CHX counter 45, Shiga inhibitor 80
CN(C)c1cccc(-c2csc(N3CCC(C(N)=O)CC3)n2)c1	none (no result: AMA1 RON2 block, AmpC inh detg, CHX counter, Shiga inhibitor)
COC(=O)C/C=C/[C@@H](C)[C@@H](/C=N/OC[C@H]1O[C@H](c2ccccc2)C=C[C@@H]1Oc1ccc(OC)cc1)OC	AmpC inh detg inconclusive (no result: AMA1 RON2 block)
O=C(c1cc(COc2ccc(F)cc2F)on1)N1CCCC(c2ccccc2)C1 (configuration not stated)	CHX counter 19
CCCCn1c(N)c(N(CC)C(=O)c2ccccc2C)c(=O)[nH]c1=O	none
COC(=O)Nc1ccc(OC)c(OC)c1	none (no result: SARS PLP yeast, AmpC no deterg)
COc1ccc(/C=N/c2oc(C)c(C)c2C#N)c(OC)c1	none
COc1ccc(-c2csc(NC(=O)COC(=O)c3ccco3)n2)cc1	CHX counter 50, Shiga inhibitor 43
COc1ccc(C2CC(c3ccccc3)=NN2c2ccc(C(N)=O)cc2)cc1 (configuration not stated)	none
O=C(c1cccc(Cl)c1)N1CCC2CC1c1cc(-c3ccc(F)cc3)ccc12 (configuration not stated)	none (no result: SARS PLP yeast, AmpC inh detg, CHX counter, Shiga inhibitor, AmpC no deterg)
COc1ccc(C(=O)NC(=O)Nc2ncccc2C)cc1	CHX counter 40, Shiga inhibitor 88
Cc1ccc2nc(N(CCN(C)C)C(=O)c3cc(Cl)sc3Cl)sc2c1	AmpC inh detg inconclusive, CHX counter 22, Shiga inhibitor 33
CCOc1ncccc1C(=O)Nc1cccc(-c2nc3cccnc3s2)c1	none
CC(=O)Nc1ccc(OC/C=C(\C)Cl)cc1	AmpC inh detg inconclusive, CHX counter 17
COc1ccc(Cc2nnc(NC(=O)c3cccs3)s2)cc1	AmpC inh detg inconclusive
O=C(OCc1ccc(COC(=O)c2ccccn2)cc1)c1ccccn1	CHX counter 30, Shiga inhibitor 66
COc1ccc(NC(=O)c2cc(C3CCCCN3C(=O)Cc3ccc(N(C)C)cc3)on2)c(C)c1 (configuration not stated)	none (no result: SARS PLP yeast, AmpC inh detg, CHX counter, Shiga inhibitor, AmpC no deterg)

Screening results: PubChem, National Center for Advancing Translational Sciences (NCATS)
